The list is not random: actives were taken first. Their share in the collection is about 0.34%.
IMPase Li inh – IMPase inhibition in cells with lithium potentiation; actives 0.35% (n = 210,000); Potency, µM (titrated, usually from 59.4 µM), hits mostly inhibitors; CHO-M1 cells, IP1 TR-FRET (IP-One), carbachol + lithium;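 also: IP1 builds up when IMPase is blocked and the TR-FRET signal falls; nearly all actives have a fitted effect of over 50% in size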
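IP1 accumulation measured by competitive TR-FRET in lysed CHO-M1 cells after 30 min compound exposure at 37C, with a small lithium addition to potentiate weak responses. Hill-equation AC50 from ratio and donor-channel data.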
LMNA splice mod – changes lamin A minigene splicing in HeLa cells | HeLa LMNA splicing GFP/RFP minigene ratio, 48 h | actives 0.01% (n = 200,000) | AID 1487 | Potency, µM (series often up to 46.1 µM), most hits filed as inhibitors; active = well fitted inhibition curve with a large enough effect in the signal ratio, with a control signal flat, not every such curve was filed as active; inconclusive = small, poorly fitted or top-dose-only effect, or effect the other way, or a change in a side signal; the % refers to the signal ratio
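S3 HeLa cells stably expressing lamin A-EGFP splicing minigene plus DsRed2, 600 cells/well, 48 h compound exposure at 37C. Laser-scanning cytometry; analysed as GFP (500-530 nm)/RFP (575-640 nm) total intensity ratio; 0.5% DMSO vehicle.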
KinaseGlo FLuc – counter-screen: inhibitors of Kinase-Glo firefly luciferase. Q27757. Kinase-Glo luciferase, ATP luminescence, 8 min. Potency, µM (top dose mostly 38.3 µM), usual class: inhibitors. actives 0.28% (n = 200,000). AID 1379; also: nearly all actives have a fitted effect of over 60% in size
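Light output from Kinase-Glo luciferase with luciferin and 10 uM ATP in 50 mM imidazole pH 7.2, KCl, MgCl2, Tween 20, BSA; compound pin-delivered, 8-min ambient incubation, then luminescence read.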
TCR act – T cell receptor activation; AID 504894; Potency, µM (series often up to 9.22 µM), actives largely listed as activators; 330,000 tested, under 10 active; primary human leukocytes, anti-CD3, IL-2 HTRF, 48 h
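Using a-CD3 beads without co-stimulation, primary human leukocytes were exposed to compounds for 48 hr. An HTRF IL-2 kit measured the cytokine, with europium-to-d2 energy transfer producing emission at 665nm upon 320nm excitation.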
A number is an active result; i = inactive; ? = inconclusive; nt = no result shown; ! = not confirmed by another sample. Unless noted, calls follow the shape of the dose curve; as a rule, active = well fitted curve in the direction sought with a large enough effect; inconclusive = small, poorly fitted or top-dose-only effect, or another doubt; inactive = no such curve, though single readings can be large; an effect the other way counts as inactive or inconclusive.

SMILES	IMPase Li inh	LMNA splice mod	KinaseGlo FLuc	TCR act
COc1ccc(C(=O)Nc2ccccc2C(=O)N/N=C/c2cccc3ccccc23)cc1	i	i	5µM	nt
Cn1c(=O)c(/C=C/c2ccccc2)nc2ccccc21	i	?	i	i
CC(=O)N1c2ccccc2CC1C(=O)N1CCN(c2cccc(Cl)c2)CC1 (stereo not drawn)	nt	i	nt	nt
COc1ccc(/C(O)=C2/C(=O)C(=O)N(Cc3cccnc3)C2c2ccccn2)cc1 (stereo not drawn)	i	i	i	i
CC1=CC(=C2C(=O)c3ccccc3C2=O)C=C(C)N1C	i	i	i	i
CCOC(=O)c1sc(N)nc1C(F)(F)F	nt	nt	nt	i
O=C(c1ccc(Cl)c(Cl)c1)c1cc(-c2ccccn2)c(N2CCOCC2)s1	10µM	?	i	i
O=C1c2ccccc2-c2nnc(-c3ccc(O)cc3)cc21	i	nt	11µM	i
CCc1ccc(C2CC(c3cccc(OC)c3)n3nc(N)nc3N2)cc1 (stereo not drawn)	i	i	i	i
Cc1cccc(/C=C\c2ccccc2)n1	i	nt	11µM	nt
CC(C)N(CCCNC(=O)C1CCN(C(=O)c2cc3sccc3n2C)CC1)Cc1ccccc1	nt	nt	nt	i
O=C(C1=C(O)C(=O)N(CCc2ccccc2)C1c1cccnc1)c1ccco1 (stereo not drawn)	4.5µM	i	i	i
Cc1cc(C)c2nc(NNC(=O)c3ccc(S(=O)(=O)N4CC(C)CC(C)C4)cc3)sc2c1 (stereo not drawn)	i	?	i	i
Cc1cn(S(=O)(=O)c2ccc(Br)c3ccccc23)cn1	11µM	i	i	nt
Cc1c(C(=O)O)c(O)cc2c1C(=O)c1c(O)c([C@H]3O[C@H](CO)[C@@H](O)[C@H](O)[C@H]3O)c(O)c(O)c1C2=O	i	i	13µM!	nt
O=C(COC(=O)c1cc(-c2cccs2)nc2ccccc12)NCc1ccco1	7.9µM	?	i	i
Cc1ccccc1-c1n[nH]c(=S)o1	10µM	i	i	i
Cc1cccnc1NC(=O)CCCN1C(=O)c2ccccc2C1=O	i	i	i	i
CCCc1cc(=O)oc2cc(C)cc(OCC(=O)Nc3ccc(CN4CCOCC4)cc3)c12	nt	nt	nt	i
COc1cccc(C(=O)Nc2nc3ccccc3[nH]2)c1	i	i	13µM	i
COc1cccc(C2/C(=C(\O)c3ccc(OC)c(OC)c3)C(=O)C(=O)N2c2cc(C)on2)c1 (stereo not drawn)	10µM	i	i	i
O=C(c1ccccc1)n1c(=S)nc2ccccn21	nt	i	nt	i
Oc1cccc(C(O)CNCc2ccc(OCc3ccc(Cl)cc3Cl)cc2)c1 (stereo not drawn)	i	?	i	i
CN(C)C1C(=O)C(C(N)=O)=C(O)[C@@]2(O)C(=O)C3=C(O)c4c(O)ccc(Cl)c4[C@@H](O)C3C[C@@H]12 (stereo partly drawn)	10µM	i	i	nt
CCCCOc1ccc(/C(O)=C2/C(=O)C(=O)N(Cc3cccnc3)C2c2ccncc2)c(C)c1 (stereo not drawn)	10µM	i	i	i
SMILES	IMPase Li inh	LMNA splice mod	KinaseGlo FLuc	TCR act
Cc1ccc(CN=Cc2[nH]c3ccc(Br)c(Cl)c3c2O)cc1	8.9µM	i	i	i
COc1ccc(/C(O)=C2\C(=O)C(=O)N(c3cc(C)on3)C2c2ccccc2OC)cc1 (stereo not drawn)	6.3µM	i	i	i
COc1ccc(C(=O)COC(=O)CCn2nnc(-c3cccc(O)c3OC)n2)cc1	i	i	i	i
Cc1ccc(-n2c(N)c(C#N)c(-c3ccc(Cl)cc3)c(C#N)c2=O)cc1	28µM	i	i	i
O=C(CSc1nc2[nH]ncc2c(=O)[nH]1)Nc1cccc(Cl)c1	nt	nt	nt	i
O=C(/C=C/Nc1ccc(F)cc1F)c1ccco1	i	i	10µM	i
CCOC(=O)c1cc(S(=O)(=O)N2CCN(c3ccccc3OC)CC2)[nH]n1	nt	i	nt	nt
CC(C)Nc1ncnc2ccc(Br)cc12	i	?	i	i
CCN1C(=O)[C@H]2[C@@H](c3ccc(-c4ccc(OC)cc4)cc3)N[C@@](C)(C(=O)OC)[C@H]2C1=O	nt	nt	nt	i
O=C(COc1ccccc1)Nc1nccs1	i	i	10µM	i
O=C(CCCN1C(=O)c2ccccc2C1=O)Nc1c2c(nc3c1CCC3)CCC2	11µM	i	i	i
CC1CN=C(N(C(=O)Nc2ccccc2)c2ccc(S(=O)(=O)N3CCOCC3)cc2)S1 (stereo not drawn)	i	?	i	i
COc1ccc(-n2cc(-c3ccc(OC)c(OC)c3)[nH]c2=S)cc1	i	i	i	i
N#Cc1nc(-c2cccc3ccccc23)oc1NCCN1CCCCC1	11µM	i	i	i
COc1cc(C(=O)NCc2nnc(SCC(=O)N3CCc4ccccc43)o2)cc(OC)c1OC	i	i	i	i
CCOC(=O)c1sc2nc(NC(=O)COc3ccccc3)sc2c1C	13µM	i	i	i
COc1cc([N+](=O)[O-])cc2sc(NC(=O)C3CC3)nc12	22µM	i	i	i
O=C(/C=C/c1ccc(O)cc1)c1ccccc1O	i	nt	4.5µM	nt
Cc1ccc(OCc2nc(-c3ccccn3)no2)c(Br)c1	i	?	10µM	i
Cc1cccc(OCC(=O)N(Cc2ccc(F)cc2)C2CCS(=O)(=O)C2)c1C (stereo not drawn)	nt	nt	nt	i
Cc1cc(C)c(NC(=O)CSc2nc3ccc(N4C(=O)c5ccccc5C4=O)cc3s2)c(C)c1	i	nt	i	i
N#Cc1c(-c2ccccc2)nc(-c2ccncc2)[nH]c1=O	i	?	i	i
Cc1nc(NC(=O)COC(=O)c2ccc(S(=O)(=O)N3CCc4ccccc4C3)cc2)c(Cl)cc1Cl	10µM	nt	i	i
c1ccc(Nc2nc3ccccc3o2)cc1	i	i	13µM	nt
O=C(/C=C/c1ccc(O)cc1)c1cccs1	i	nt	5.6µM	nt
SMILES	IMPase Li inh	LMNA splice mod	KinaseGlo FLuc	TCR act
O=C(CSc1ccc2nnc(-c3ccc(F)cc3)n2n1)NCC1CCCO1 (stereo not drawn)	25µM	i	i	i
COc1ccc2c(C)cc(SCC(=O)Nc3ccc(Cl)cn3)nc2c1	8.9µM	?	i	i
COc1ccc(NC(=O)Nc2ccccc2F)cc1	i	i	?	i
CS(=O)(=O)c1ccc(C(=O)Nc2ccc(N3CCCCC3)cc2)c(Cl)c1	i	?	i	i
O=C(Nc1cc2c3c(c1)CC(=O)N3CCC2)C1CC1	nt	nt	nt	i
O=C(COC(=O)c1ccccc1[N+](=O)[O-])c1ccc(C2CCCCC2)cc1	i	?	11µM	i
COc1ccc(-c2nnc(COc3ccc4ccccc4c3)o2)cc1OC	i	?	i	i
C=CCNC(=S)NS(=O)(=O)c1cccs1	i	i	i	i
COc1ccc(Cl)cc1-c1n[nH]c(=S)o1	6.3µM	i	i	i
O=[N+]([O-])c1cccc(/C=N/Nc2nccnc2Cl)c1	i	i	10µM	i
Cc1cccc(NC(=O)c2cc3c([nH]c4ccccc43)c(C)n2)c1C	i	i	i	i
CCCCCN1C=CC(=C2C(=O)c3ccccc3C2=O)C=C1	i	i	2.8µM	i
COc1cc(-c2nnc(COc3ccc4cc(Br)ccc4c3)o2)cc(OC)c1OC	14µM	?	i	i
Cn1c(=O)c(-c2ccc(F)cc2)nc2cnc(Oc3ccccc3)nc21	7.9µM	nt	i	nt

High-throughput results: PubChem BioAssay, National Center for Advancing Translational Sciences (NCATS)
